TGFb inhibitor – TGF-b pathway inhibition. HepG2 CAGA-GFP TGF-b/SMAD3 reporter, GFP fluorescence, 18 h; TGF-beta stimulated, 500 pg/mL final. Potency, µM (highest dose often 46.1 µM), usual class: inhibitors. 410,000 tested, 1.2% active. AID 588855; also: nearly all actives have a fitted effect of over 65% in size
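Read-out: total well GFP (ex488/em500-530) summed from mean per-cell fluorescence. Cells: HEPG2 CAGA-GFP, 1% FBS DMEM, 18 h at 37 degrees C with 500 pg/mL final TGF-beta. Unstimulated wells served as the full-inhibition control; stimulated DMSO wells = 0%.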
ATXN2 expr inh – inhibitors of ATXN2 expression; Potency, µM (top dose mostly 57 µM), most hits filed as inhibitors; 360,000 tested, 0.72% active; HEK-293 ATXN2-luciferase reporter, luminescence, 24 h; also: nearly all actives have a fitted effect of over 55% in size
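qHTS (up to 57 uM final) was run with 24 h compound exposure of reporter cells at 37 °C. Each well was multiplexed: SteadyGlo luminescence measured ATXN2-luciferase expression after a fluorogenic Gly-Phe-AFC viability readout (25 uM final).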
HepG2 viability – counter-screen for TGF-b inhibitors: cytotoxicity in HepG2 cells; HepG2 CAGA-GFP viability, ATP luminescence, 18 h; Potency, µM (highest dose often 46.1 µM), usual class: cytotoxic; 410,000 tested, 0.76% active
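HepG2 CAGA-GFP cells (1000/well, DMEM with 1% FBS) received compound, then TGF-beta at 500 pg/mL final, and were incubated 18 hours at 37 degrees C. Viability was read by CellTiter-Glo luminescence. Media-only wells were set as complete cell-killing and DMSO as no toxicity.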
S2 tox – viability counter-screen for ATXN expression inhibitors | S2 cells (HEK-293 line with an ATXN2-luciferase reporter) viability, CellTiter-Fluor protease fluorescence, 24 h | Potency, µM (top dose mostly 56.7 µM), actives largely listed as cytotoxic | 400,000 tested, 0.49% active | AID 651635; also: nearly all actives have a fitted effect of over 40% in size
Hits are given with their value; - = inactive; ? = inconclusive; . = no result shown. The list is not random: actives were taken first. Their share in the collection is about 2.3%. Calls follow the shape of the dose curve; as a rule, active = well fitted curve in the direction sought with a large enough effect; inconclusive = small, poorly fitted or top-dose-only effect, or another doubt; inactive = no such curve, though single readings can be large; an effect the other way counts as inactive or inconclusive.

SMILES	TGFb inhibitor	ATXN2 expr inh	HepG2 viability	S2 tox
CN(C)c1ccc(/C=C(\C#N)c2ccccc2)cc1	-	.	-	-
Cn1c(=O)c([N+](=O)[O-])c(-n2cnc3ccccc32)c2ccccc21	12.6µM	?	-	?
COc1ccc(C2Nc3ccccc3NC3=C2C(=O)CC(C)(C)C3)c(OC)c1OC (stereo not drawn)	-	-	-	0.282µM
CC(=O)N1CCc2c(sc3c2c(=O)n(CCc2ccccc2)c(=O)n3Cc2ccc(F)cc2)C1	11µM	?	-	?
Cc1cc(C(=O)Cn2ncc(Cl)c(Cl)c2=O)c(C)n1CC(F)(F)F	?	?	-	?
Cc1ccc2nc(NCCN)c3ncc(C)n3c2c1	.	1.9µM	.	.
Cc1cnc(NC(=O)CN2CCN(c3ccccn3)CC2)s1	?	8.9µM	-	?
CN1CCN(c2ccc(Nc3ccnc4cc(Cl)ccc34)cc2)CC1	-	3.5µM	-	?
CCCCOc1ccc(CC(=O)N(C)OC)cc1	-	.	-	.
CC(C)n1cc(CN2CCCC(C(=O)Nc3cccc(-c4cc5ccccc5[nH]4)c3)C2)cn1 (stereo not drawn)	?	28µM	-	?
CCn1cc(C(=O)N2CCN(c3cccc(C(F)(F)F)c3)CC2)c2cc(OC)c(OC)cc2c1=O	?	?	-	-
COc1ccc(C=C(C#N)C(=O)c2ccccc2)cc1	.	-	.	-
O=C(CCn1c(=O)c2cccn2c2cccnc21)N1CCN(c2ccccc2)CC1	-	.	-	.
CCc1cc(/C=C/c2ccnc3ccccc23)ccc1N(C)C	-	.	-	.
c1c2c(cc3sc(N4CCCCC4)nc13)OCO2	?	-	10µM	?
ClC(Cl)c1nnc(-c2ccccc2)c(-c2c[nH]c3ccccc23)n1	13µM	-	-	-
O=C(Nc1ccccc1C(=O)N/N=C/c1ccncc1)c1ccccc1	-	-	5µM	-
CCOC(=O)c1c(NC(=O)/C=C/C(=O)O)sc(C)c1-c1ccc(Cl)cc1	?	?	18µM	?
OC[C@@H]1[C@@H](c2ccc(Cl)cc2)C(c2ccccc2)=NN1c1ccccc1	?	?	-	.
CN(C)c1ccc(/C=C/c2cc(Cl)nc3ccccc23)cc1	?	.	-	.
COc1cc(=O)n2c(c1C(=O)NCc1ccsc1)CCN(Cc1nc3ccccc3[nH]1)CC2	.	.	.	-
CCC1CN(CC(=O)NCc2cc(C)n(C)n2)Cc2cc(OC)ccc2O1 (stereo not drawn)	.	.	.	-
Cc1ccc(-n2nc3c(N4CCC(C(=O)NC(C)c5ccccc5)CC4)nnc(C)c3c2C)cc1 (stereo not drawn)	8.9µM	-	11µM	?
O=C(C=Cc1ccccc1Cl)c1ccccc1	-	-	-	-
Cc1cnc(-c2cc(N3CCN(C(=O)CCS(C)(=O)=O)CC3)ncc2Cl)c(C)c1	.	-	.	.
SMILES	TGFb inhibitor	ATXN2 expr inh	HepG2 viability	S2 tox
Cn1cnnc1Sc1nc([N+](=O)[O-])nn1C	-	.	-	-
CCc1ccc(Nc2n[n+](-c3ccccc3)c(-c3c(Cl)cccc3Cl)s2)cc1	7.1µM	10µM	-	10µM
CNC(=O)c1nn(C)c2c1C(C)(C)Cc1cnc(Nc3ccc(N4CCN(C)CC4)cc3)nc1-2	.	1.7µM	.	.
CCN(CC)C(=O)C1CN2CCc3cc(OC)c(OC)cc3C2CC1OC(C)=O (stereo not drawn)	.	-	.	-
Cc1ccc2nc(-c3cc(-c4ccccc4)no3)cn2c1	-	3.55µM	-	-
C=CCOc1ccc(CN(C)CC(O)COc2cccc3ccccc23)cc1 (stereo not drawn)	17.8µM	-	12.6µM	-
Ic1ccc(Nc2nc(NCCN3CCOCC3)nc(N3CCCC3)n2)cc1	?	.	-	.
O=c1[nH]c2ccccc2c(=O)n1CCCl	.	-	.	-
COc1ccc(-n2c(CNc3ccc(C)cc3)nnc2SCC(=O)Nc2nc(-c3ccccc3)cs2)cc1	-	18µM	-	22µM
CC(=O)Nc1ccc(S(=O)(=O)Nc2cccc3cccnc23)cc1	-	-	-	.
O=C(O)c1ccc(S(=O)(=O)/N=C2\C=C(Nc3ccccc3F)C(=O)c3ccccc32)cc1	3.16µM	7.94µM	4.47µM	7.94µM
Cc1ccc(S(=O)(=O)N2CCCN(C(C)c3nc4ccccc4c(=O)[nH]3)CC2)cc1 (stereo not drawn)	14µM	.	-	-
COc1cc(NCc2ccccc2O)c2ncccc2c1	-	-	-	-
CN(C)CCCNc1nc2cc(-c3ccsc3)sc2c(=O)n1C	-	-	-	-
CCN1CCc2nc(NC(=O)c3ccccc3)sc2C1	-	-	-	-

Bioassay records: PubChem, National Center for Advancing Translational Sciences (NCATS)
